# Test results taken from publication PMC7862700, “An all-to-all approach to the identification of sequence-specific readers for epigenetic DNA modifications on cytosine”.
# What was measured:
# Experiment in all cases: DAPPL (digital affinity profiling via proximity ligation, sequencing); 10 mM Tris-HCl pH 7.5, 50 mM NaCl, 1 mM DTT, 4% glycerol, room temperature, 30 min; GST-TFs on glutathione beads, 16-mer random dsDNA library, 0.1% formaldehyde crosslink after washing; high values mean tight binding
# FLI1 = molecular target: T1, FLI1 (Homo sapiens, UniProt Q01543 1-452); settings: protein: recombinant; tags: N-terminal GST; dsDNA, one strand shown
# T1 sequence: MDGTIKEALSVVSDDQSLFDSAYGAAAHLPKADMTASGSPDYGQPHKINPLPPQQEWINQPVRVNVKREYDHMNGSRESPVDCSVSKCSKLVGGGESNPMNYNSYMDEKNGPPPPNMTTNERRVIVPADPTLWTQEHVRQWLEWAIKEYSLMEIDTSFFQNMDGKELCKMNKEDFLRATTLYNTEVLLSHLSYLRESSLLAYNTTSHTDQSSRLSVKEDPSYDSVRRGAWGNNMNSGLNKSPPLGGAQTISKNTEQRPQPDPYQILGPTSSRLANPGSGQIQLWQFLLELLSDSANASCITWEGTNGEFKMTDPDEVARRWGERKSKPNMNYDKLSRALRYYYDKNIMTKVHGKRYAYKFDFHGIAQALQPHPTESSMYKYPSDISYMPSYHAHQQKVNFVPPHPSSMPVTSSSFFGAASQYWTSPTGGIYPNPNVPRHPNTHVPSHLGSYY
# Summary of the method: (§1)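 Sequencing on an Illumina NextSeq500 followed washing, crosslinking with 0.1% formaldehyde, proximity ligation (BsaI/T4 ligase, 1 h, 37 °C) and PCR amplification of pools that had been incubated for 30 min at room temperature with 200 nmole of a random double-stranded 16-mer DNA library in Tris/NaCl/DTT/glycerol buffer. Each pool held DNA-barcoded human transcription factors, expressed in yeast as GST fusions and captured on glutathione beads, plus a tag-only sample. Binding signal is a hexamer's read frequency for a factor divided by its frequency in the tag-only sample.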
# ELK1 = molecular target: T2, ELK1 (Homo sapiens, UniProt P19419 1-428); settings: protein: recombinant; tags: N-terminal GST; dsDNA, one strand shown
# T2 sequence: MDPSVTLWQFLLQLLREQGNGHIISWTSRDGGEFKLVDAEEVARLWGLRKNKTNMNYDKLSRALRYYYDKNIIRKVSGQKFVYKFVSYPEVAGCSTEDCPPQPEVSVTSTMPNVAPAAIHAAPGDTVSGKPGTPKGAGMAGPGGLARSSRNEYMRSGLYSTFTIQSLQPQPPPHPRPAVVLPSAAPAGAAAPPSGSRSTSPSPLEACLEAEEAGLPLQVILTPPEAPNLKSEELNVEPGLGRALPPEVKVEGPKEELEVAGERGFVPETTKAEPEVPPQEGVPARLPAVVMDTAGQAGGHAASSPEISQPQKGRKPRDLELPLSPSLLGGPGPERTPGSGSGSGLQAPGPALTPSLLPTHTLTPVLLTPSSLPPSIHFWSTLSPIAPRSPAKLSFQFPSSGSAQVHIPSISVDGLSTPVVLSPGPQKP
# Summary of the method: as §1
# GABPA = molecular target: T3, GABPA (Homo sapiens, UniProt Q06546 1-454); settings: protein: recombinant; tags: N-terminal GST; dsDNA, one strand shown
# T3 sequence: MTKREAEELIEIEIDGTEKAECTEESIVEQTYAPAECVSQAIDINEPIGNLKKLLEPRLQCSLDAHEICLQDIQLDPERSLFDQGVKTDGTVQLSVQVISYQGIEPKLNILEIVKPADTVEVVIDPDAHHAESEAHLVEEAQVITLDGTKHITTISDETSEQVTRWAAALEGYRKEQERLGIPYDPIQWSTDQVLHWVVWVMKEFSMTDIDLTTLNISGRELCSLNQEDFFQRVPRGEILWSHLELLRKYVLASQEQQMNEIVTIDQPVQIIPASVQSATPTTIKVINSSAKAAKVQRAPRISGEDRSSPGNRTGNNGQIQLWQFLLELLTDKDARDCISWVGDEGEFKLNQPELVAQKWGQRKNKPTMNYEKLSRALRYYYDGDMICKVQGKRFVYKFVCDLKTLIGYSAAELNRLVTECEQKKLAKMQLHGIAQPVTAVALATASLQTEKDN
# Summary of the method: as §1
# ERG = molecular target: T4, ERG (Homo sapiens, UniProt P11308 1-479); settings: protein: recombinant; tags: N-terminal GST; dsDNA, one strand shown
# T4 sequence: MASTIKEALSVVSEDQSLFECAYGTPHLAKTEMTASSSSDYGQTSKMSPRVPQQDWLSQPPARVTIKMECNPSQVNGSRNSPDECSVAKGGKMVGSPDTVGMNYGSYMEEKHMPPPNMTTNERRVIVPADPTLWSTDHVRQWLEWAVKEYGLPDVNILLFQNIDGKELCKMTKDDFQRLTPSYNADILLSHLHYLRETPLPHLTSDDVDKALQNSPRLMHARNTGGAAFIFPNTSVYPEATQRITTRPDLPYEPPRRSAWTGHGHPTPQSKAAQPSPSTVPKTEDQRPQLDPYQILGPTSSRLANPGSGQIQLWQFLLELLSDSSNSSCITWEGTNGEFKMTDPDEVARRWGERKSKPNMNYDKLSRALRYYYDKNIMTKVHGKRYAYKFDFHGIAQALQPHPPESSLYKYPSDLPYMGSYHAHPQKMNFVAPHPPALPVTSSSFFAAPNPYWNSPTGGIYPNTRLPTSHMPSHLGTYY
# Summary of the method: as §1
# ELF1 = ELF1 (Homo sapiens, UniProt P32519 1-619); settings: protein: recombinant; tags: N-terminal GST; dsDNA, one strand shown
# Summary of the method: as §1
# EHF = molecular target: T5, EHF (Homo sapiens, UniProt Q9NZC4 1-300); settings: protein: recombinant; tags: N-terminal GST; dsDNA, one strand shown
# T5 sequence: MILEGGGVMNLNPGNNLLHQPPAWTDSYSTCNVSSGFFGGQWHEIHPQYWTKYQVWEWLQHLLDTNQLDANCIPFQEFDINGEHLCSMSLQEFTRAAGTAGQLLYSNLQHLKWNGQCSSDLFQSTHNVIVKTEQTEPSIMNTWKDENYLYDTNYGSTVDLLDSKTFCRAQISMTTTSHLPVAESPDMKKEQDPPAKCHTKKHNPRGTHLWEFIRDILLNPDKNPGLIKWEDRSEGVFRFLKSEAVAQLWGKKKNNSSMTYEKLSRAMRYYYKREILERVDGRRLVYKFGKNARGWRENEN
# Summary of the method: as §1
# SPI1 = SPI1 (Homo sapiens, UniProt P17947 1-270); settings: protein: recombinant; tags: N-terminal GST; dsDNA, one strand shown
# Summary of the method: as §1
# SPIB = SPIB (Homo sapiens, UniProt Q01892 1-262); settings: protein: recombinant; tags: N-terminal GST; dsDNA, one strand shown
# Summary of the method: as §1
# ELK3 = molecular target: T6, ELK3 (Homo sapiens, UniProt P41970 1-407); settings: protein: recombinant; tags: N-terminal GST; dsDNA, one strand shown
# T6 sequence: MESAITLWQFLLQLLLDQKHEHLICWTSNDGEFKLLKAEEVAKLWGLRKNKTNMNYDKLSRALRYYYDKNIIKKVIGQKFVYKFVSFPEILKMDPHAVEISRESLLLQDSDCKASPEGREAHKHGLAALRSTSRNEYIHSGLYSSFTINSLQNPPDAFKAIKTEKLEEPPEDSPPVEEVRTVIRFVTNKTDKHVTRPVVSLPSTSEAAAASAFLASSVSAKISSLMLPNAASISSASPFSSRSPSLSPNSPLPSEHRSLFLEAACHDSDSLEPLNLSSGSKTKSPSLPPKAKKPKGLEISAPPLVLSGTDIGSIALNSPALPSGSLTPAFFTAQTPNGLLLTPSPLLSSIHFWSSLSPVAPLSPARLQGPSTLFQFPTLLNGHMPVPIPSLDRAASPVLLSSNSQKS
# Summary of the method: as §1
# FEV = molecular target: T7, FEV (Homo sapiens, UniProt Q99581 1-238); settings: protein: recombinant; tags: N-terminal GST; dsDNA, one strand shown
# T7 sequence: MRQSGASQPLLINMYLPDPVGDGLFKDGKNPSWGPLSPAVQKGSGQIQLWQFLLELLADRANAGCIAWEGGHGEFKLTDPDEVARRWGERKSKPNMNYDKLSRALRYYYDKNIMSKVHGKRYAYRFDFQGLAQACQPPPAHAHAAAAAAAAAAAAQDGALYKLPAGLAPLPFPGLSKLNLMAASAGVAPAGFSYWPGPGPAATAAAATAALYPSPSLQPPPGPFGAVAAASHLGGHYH
# Summary of the method: as §1
# ETV5 = ETV5 (Homo sapiens, UniProt P41161 1-510); settings: protein: recombinant; tags: N-terminal GST; dsDNA, one strand shown
# Summary of the method: as §1
# HSF1 = HSF1 (Homo sapiens, UniProt Q00613 1-529); settings: protein: recombinant; tags: N-terminal GST; chain copies: 3; dsDNA, one strand shown
# Summary of the method: as §1
# SPIC = molecular target: T8, SPIC (Homo sapiens, UniProt Q8N5J4 1-248); settings: protein: recombinant; tags: N-terminal GST; dsDNA, one strand shown
# T8 sequence: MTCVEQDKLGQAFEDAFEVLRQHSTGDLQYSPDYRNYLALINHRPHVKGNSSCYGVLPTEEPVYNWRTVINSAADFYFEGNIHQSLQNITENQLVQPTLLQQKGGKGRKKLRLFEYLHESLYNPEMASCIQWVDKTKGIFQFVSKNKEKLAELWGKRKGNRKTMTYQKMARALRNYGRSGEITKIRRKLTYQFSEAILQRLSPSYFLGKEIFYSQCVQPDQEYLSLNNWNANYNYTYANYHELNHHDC
# Summary of the method: as §1
# ELF4 = ELF4 (Homo sapiens, UniProt Q99607 1-663); settings: protein: recombinant; tags: N-terminal GST; dsDNA, one strand shown
# Summary of the method: as §1
# ELK4 = molecular target: T9, ELK4 (Homo sapiens, UniProt P28324-2 1-405); settings: protein: recombinant; tags: N-terminal GST; dsDNA, one strand shown
# T9 sequence: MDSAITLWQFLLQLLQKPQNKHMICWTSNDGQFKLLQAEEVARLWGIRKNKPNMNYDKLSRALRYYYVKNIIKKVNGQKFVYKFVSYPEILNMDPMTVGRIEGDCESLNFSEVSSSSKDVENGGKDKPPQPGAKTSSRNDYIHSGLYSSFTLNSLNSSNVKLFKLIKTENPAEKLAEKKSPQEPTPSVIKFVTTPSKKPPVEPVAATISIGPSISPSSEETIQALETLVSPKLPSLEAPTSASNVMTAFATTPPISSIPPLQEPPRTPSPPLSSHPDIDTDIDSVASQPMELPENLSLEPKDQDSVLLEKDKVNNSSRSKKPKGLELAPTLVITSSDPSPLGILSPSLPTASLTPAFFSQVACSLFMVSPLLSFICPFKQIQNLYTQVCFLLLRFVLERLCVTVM
# Summary of the method: as §1
# ETV2 = molecular target: T10, ETV2 (Homo sapiens, UniProt O00321 1-342); settings: protein: recombinant; tags: N-terminal GST; dsDNA, one strand shown
# T10 sequence: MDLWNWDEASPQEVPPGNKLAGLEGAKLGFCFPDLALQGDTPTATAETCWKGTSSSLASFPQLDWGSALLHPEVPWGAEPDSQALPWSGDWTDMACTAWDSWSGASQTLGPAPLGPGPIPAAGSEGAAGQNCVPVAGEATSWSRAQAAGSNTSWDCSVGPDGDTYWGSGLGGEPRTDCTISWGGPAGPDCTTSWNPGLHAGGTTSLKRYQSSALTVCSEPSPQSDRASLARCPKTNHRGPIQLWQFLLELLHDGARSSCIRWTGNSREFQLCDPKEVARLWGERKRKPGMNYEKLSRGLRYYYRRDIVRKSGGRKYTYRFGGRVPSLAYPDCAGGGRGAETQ
# Summary of the method: as §1
# ELF3 = molecular target: T11, ELF3 (Homo sapiens, UniProt P78545 1-371); settings: protein: recombinant; tags: N-terminal GST; dsDNA, one strand shown
# T11 sequence: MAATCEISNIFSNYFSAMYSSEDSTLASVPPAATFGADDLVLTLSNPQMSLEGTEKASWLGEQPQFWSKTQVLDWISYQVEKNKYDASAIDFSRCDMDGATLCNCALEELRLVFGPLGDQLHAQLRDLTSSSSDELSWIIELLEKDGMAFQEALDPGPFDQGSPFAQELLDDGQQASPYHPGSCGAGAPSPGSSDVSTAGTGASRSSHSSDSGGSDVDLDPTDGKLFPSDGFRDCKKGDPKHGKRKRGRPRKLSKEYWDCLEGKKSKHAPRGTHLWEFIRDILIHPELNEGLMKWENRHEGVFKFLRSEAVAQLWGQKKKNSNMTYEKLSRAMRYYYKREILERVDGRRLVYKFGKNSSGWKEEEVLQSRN
# Summary of the method: as §1
# CRX = CRX (Homo sapiens, UniProt O43186 1-299); settings: protein: recombinant; tags: N-terminal GST; dsDNA, one strand shown
# Summary of the method: as §1
# ETV1 = ETV1 (Homo sapiens, UniProt P50549 1-477); settings: protein: recombinant; tags: N-terminal GST; dsDNA, one strand shown
# Summary of the method: as §1
# Chain of ELF4 (Q99607 whole entry): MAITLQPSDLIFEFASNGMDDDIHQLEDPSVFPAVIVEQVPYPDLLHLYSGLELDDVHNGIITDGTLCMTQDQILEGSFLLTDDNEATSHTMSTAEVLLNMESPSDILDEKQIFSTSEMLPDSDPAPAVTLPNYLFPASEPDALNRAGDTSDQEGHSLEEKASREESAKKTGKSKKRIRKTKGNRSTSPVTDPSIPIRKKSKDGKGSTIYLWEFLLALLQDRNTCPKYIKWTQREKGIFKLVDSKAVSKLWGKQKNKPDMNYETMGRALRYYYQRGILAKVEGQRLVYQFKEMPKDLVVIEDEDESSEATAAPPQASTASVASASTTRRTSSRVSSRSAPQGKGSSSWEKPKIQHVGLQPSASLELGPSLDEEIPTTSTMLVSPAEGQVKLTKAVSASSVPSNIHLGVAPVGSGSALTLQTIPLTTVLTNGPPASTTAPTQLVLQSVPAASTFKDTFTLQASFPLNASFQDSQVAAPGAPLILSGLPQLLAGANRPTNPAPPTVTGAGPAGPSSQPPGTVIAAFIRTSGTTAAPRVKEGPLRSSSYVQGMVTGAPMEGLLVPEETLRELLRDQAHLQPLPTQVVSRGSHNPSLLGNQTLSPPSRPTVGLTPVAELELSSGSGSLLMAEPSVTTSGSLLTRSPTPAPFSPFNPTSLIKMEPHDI
# Chain of ETV5 (P41161 whole entry): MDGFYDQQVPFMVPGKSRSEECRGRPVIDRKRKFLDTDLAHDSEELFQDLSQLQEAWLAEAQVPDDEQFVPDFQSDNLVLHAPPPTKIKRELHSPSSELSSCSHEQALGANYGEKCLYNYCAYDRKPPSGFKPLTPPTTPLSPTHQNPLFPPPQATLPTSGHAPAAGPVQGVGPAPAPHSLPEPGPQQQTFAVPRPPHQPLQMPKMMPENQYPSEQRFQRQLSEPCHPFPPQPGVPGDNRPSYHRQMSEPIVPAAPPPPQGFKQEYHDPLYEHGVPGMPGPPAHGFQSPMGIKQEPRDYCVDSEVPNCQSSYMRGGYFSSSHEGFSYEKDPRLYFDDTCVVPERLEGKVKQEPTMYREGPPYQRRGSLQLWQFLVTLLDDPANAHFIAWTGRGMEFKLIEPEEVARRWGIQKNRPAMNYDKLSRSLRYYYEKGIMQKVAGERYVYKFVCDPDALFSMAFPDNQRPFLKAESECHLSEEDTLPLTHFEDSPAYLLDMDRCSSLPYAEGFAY
# Chain of SPIB (Q01892 whole entry): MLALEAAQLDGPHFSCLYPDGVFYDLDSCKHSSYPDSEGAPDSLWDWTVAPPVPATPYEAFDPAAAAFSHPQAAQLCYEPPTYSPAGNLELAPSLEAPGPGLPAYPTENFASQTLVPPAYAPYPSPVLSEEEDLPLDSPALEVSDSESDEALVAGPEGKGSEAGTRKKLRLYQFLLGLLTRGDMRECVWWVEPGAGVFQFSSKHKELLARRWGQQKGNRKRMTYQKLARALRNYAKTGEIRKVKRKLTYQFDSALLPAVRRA
# Chain of ETV1 (P50549 whole entry): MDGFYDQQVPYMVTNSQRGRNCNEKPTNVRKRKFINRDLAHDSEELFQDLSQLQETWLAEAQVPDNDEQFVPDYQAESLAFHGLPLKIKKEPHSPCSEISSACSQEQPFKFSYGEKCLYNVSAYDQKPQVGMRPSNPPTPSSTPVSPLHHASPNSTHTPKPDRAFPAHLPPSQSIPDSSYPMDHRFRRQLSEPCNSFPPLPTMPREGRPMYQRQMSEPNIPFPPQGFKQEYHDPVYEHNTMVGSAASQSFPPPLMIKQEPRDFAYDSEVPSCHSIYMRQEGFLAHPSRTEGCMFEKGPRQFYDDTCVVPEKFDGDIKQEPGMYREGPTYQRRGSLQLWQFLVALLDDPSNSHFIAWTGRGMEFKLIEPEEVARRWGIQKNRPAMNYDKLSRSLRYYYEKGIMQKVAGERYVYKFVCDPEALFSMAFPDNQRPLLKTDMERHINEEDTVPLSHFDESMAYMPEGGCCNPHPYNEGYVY
# Chain of HSF1 (Q00613 whole entry): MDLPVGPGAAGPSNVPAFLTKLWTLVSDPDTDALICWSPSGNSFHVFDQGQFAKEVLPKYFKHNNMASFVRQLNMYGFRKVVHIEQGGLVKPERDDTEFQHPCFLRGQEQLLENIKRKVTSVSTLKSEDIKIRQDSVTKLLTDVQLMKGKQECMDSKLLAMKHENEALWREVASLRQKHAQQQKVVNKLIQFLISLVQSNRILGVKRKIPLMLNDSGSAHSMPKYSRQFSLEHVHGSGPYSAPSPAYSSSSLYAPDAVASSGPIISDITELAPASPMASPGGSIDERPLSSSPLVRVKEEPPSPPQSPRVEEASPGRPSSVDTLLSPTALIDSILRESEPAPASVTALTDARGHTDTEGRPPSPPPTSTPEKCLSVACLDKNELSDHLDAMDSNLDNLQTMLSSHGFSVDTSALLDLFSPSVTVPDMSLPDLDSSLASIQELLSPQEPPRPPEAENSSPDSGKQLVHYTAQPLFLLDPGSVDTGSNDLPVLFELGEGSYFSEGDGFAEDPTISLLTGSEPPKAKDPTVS
# Chain of CRX (O43186 whole entry): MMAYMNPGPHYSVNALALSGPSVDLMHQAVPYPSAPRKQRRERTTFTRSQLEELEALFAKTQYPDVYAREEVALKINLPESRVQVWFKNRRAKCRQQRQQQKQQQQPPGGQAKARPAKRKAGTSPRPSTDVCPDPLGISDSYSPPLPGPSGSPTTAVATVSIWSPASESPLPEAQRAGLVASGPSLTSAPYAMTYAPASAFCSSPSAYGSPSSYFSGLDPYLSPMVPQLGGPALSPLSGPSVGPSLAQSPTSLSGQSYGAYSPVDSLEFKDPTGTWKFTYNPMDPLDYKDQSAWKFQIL
# Chain of ELF1 (P32519 whole entry): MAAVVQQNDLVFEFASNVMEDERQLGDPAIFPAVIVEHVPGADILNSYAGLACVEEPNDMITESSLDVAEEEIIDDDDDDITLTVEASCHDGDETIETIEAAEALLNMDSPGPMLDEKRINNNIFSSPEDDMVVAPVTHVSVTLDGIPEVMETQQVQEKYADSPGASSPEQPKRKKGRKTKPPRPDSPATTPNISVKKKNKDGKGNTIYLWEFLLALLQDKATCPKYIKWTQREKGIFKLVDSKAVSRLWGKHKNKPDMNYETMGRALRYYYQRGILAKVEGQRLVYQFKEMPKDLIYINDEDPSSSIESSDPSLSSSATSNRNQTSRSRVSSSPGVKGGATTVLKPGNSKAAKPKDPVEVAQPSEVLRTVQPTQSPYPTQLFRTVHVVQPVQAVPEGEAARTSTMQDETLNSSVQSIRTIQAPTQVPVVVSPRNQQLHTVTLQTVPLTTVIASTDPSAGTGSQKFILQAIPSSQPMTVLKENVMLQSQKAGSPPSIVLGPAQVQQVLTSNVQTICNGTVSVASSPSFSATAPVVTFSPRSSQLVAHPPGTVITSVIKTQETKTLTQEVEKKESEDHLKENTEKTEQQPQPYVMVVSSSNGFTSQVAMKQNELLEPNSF
sequence,measurement,setting,value
TTTATC,binding signal,FLI1,"1.25 fold enrichment (6-mer frequency, TF over GST control)"
same,binding signal,ELK1,"1.27 fold enrichment (6-mer frequency, TF over GST control)"
same,binding signal,GABPA,"1.25 fold enrichment (6-mer frequency, TF over GST control)"
same,binding signal,ERG,"1.22 fold enrichment (6-mer frequency, TF over GST control)"
same,binding signal,ELF1,"1.21 fold enrichment (6-mer frequency, TF over GST control)"
same,binding signal,EHF,"1.36 fold enrichment (6-mer frequency, TF over GST control)"
same,binding signal,SPI1,"1.26 fold enrichment (6-mer frequency, TF over GST control)"
same,binding signal,SPIB,"1.28 fold enrichment (6-mer frequency, TF over GST control)"
same,binding signal,ELK3,"1.37 fold enrichment (6-mer frequency, TF over GST control)"
same,binding signal,FEV,"1.14 fold enrichment (6-mer frequency, TF over GST control)"
same,binding signal,ETV5,"1.2 fold enrichment (6-mer frequency, TF over GST control)"
same,binding signal,HSF1,"1.65 fold enrichment (6-mer frequency, TF over GST control)"
same,binding signal,SPIC,"1.26 fold enrichment (6-mer frequency, TF over GST control)"
same,binding signal,ELF4,"1.2 fold enrichment (6-mer frequency, TF over GST control)"
same,binding signal,ELK4,"1.4 fold enrichment (6-mer frequency, TF over GST control)"
same,binding signal,ETV2,"1.24 fold enrichment (6-mer frequency, TF over GST control)"
same,binding signal,ELF3,"1.18 fold enrichment (6-mer frequency, TF over GST control)"
same,binding signal,CRX,"2.15 fold enrichment (6-mer frequency, TF over GST control)"
same,binding signal,ETV1,"1.18 fold enrichment (6-mer frequency, TF over GST control)"
